Results taken from PubChem BioAssay (NCI).
About 83,000 compounds went through this panel and 20% of them were active in at least one assay; those are over-represented in the sample as a whole.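 Cell lines were cultured in 96-well plates, exposed to a single compound concentration, and assessed for percent growth 48 hours later.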 A number with no mark means an inactive call. Activity calls are given as the source filed them. Rule for the calls: active = growth percent below 10; inactive = the rest.

Tests used:
Assay in all cases: NCI-60 one-dose screen, 48 h (100 = growth as untreated, 0 = no growth, -100 = all killed)
Conditions in all cases: 10 µM unless noted
[1] = tested on: NCI-H23 lung
[2] = tested on: NCI-H226 lung
[3] = tested on: NCI-H322M lung
[4] = tested on: HOP-62 NSCLC
[5] = tested on: NCI-H460 lung
[6] = tested on: NCI-H522 lung
[7] = tested on: A549/ATCC NSCLC
[8] = tested on: 786-0 renal
[9] = tested on: COLO 205 colon
[10] = tested on: DU-145 prostate
[11] = tested on: K-562 leukemia
[12] = tested on: MALME-3M melanoma
[13] = tested on: MDA-MB-231 breast
[14] = tested on: RXF 393 renal
[15] = tested on: SF-268 CNS
[16] = tested on: SF-295 CNS
[17] = tested on: SF-539 CNS
[18] = tested on: UACC-257 melanoma
[19] = tested on: M14 melanoma

## O=C(/C=C/c1cn(-c2ccccc2)nc1-c1ccccc1)OCc1cn(-c2cccc([N+](=O)[O-])c2)nn1
[1]
  growth: 91.4%
[2]
  growth: 97.1%
[3]
  growth: 94.7%
[4]
  growth: 81.7%
[5]
  growth: 93.7%
[6]
  growth: 60.4%
[7]
  growth: 67.8%
[8]
  growth: 91.2%
[9]
  growth: 89.5%
[10]
  growth: 103%
[11]
  growth: 76.2%
[12]
  growth: 97.9%
[13]
  growth: 72.8%
[14]
  growth: 105%
[15]
  growth: 93.3%
[16]
  growth: 97.8%
[17]
  growth: 89.2%
[18]
  growth: 44.9%
[19]
  growth: 91.3%

## NC(=O)c1ccc[n+](Cc2ccccc2)c1
[1]
  growth: 96.1%
[2]
  growth: 102%
[3]
  growth: 104%
[4]
  growth: 127%
[5]
  growth: 108%
[6]
  growth: 99.3%
[7]
  growth: 94.3%
[8]
  growth: 109%
[9]
  growth: 112%
[10]
  growth: 101%
[11]
  growth: 113%
[12]
  growth: 75.4%
[13]
  growth: 105%
[14]
  growth: 97.6%
[15]
  growth: 107%
[16]
  growth: 109%
[17]
  growth: 96.7%
[18]
  growth: 95.3%
[19]
  growth: 96.3%

## COc1ncnc2[nH]cc(CN3CCN(c4ccc(F)cc4)CC3)c12
[1]
  growth: 98.4%
[2]
  growth: 103%
[3]
  growth: 107%
[4]
  growth: 107%
[5]
  growth: 108%
[6]
  growth: 95.1%
[7]
  growth: 96.5%
[8]
  growth: 103%
[9]
  growth: 116%
[10]
  growth: 116%
[11]
  growth: 108%
[12]
  growth: 103%
[13]
  growth: 117%
[14]
  growth: 111%
[15]
  growth: 104%
[16]
  growth: 98.1%
[17]
  growth: 108%
[18]
  growth: 99.8%
[19]
  growth: 106%

## CC1CCN(CCCCCOc2ccc3oc4ccc(Cl)cc4c(=O)c3c2)CC1
[1]
  growth: 73.6%
[2]
  growth: 94.7%
[3]
  growth: 79.8%
[4]
  growth: 77.1%
[5]
  growth: 26.6%
[6]
  growth: 52.9%
[7]
  growth: 47.5%
[8]
  growth: 45.8%
[9]
  growth: 21.7%
[10]
  growth: 78.9%
[11]
  growth: 9.6% (active)
[12]
  growth: 81.6%
[13]
  growth: 48%
[14]
  growth: 71%
[15]
  growth: 77.5%
[16]
  growth: 78.7%
[17]
  growth: 74.6%
[18]
  growth: 5.99% (active)
[19]
  growth: -54% (active)

## CCN(CC)C(=O)O/N=C(/C)c1ccccc1
[1]
  growth: 95.1%
[2]
  growth: 114%
[3]
  growth: 102%
[4]
  growth: 110%
[5]
  growth: 110%
[6]
  growth: 92.1%
[7]
  growth: 96.1%
[8]
  growth: 96.6%
[9]
  growth: 115%
[10]
  growth: 100%
[11]
  growth: 102%
[12]
  growth: 130%
[13]
  growth: 91%
[14]
  growth: 102%
[15]
  growth: 104%
[16]
  growth: 105%
[17]
  growth: 88.1%
[18]
  growth: 105%
[19]
  growth: 101%

## O=C(CCl)Nc1ccc2c(c1)C(=O)c1ccccc1C2=O
[1]
  growth: -21.2% (active)
[2]
  growth: -22.6% (active)
[3]
  growth: 83.5%
[4]
  growth: 19.9%
[5]
  growth: 3.8% (active)
[6]
  growth: -68.2% (active)
[7]
  growth: 75.7%
[8]
  growth: -72.3% (active)
[9]
  growth: -50.7% (active)
[10]
  growth: 3.17% (active)
[11]
  growth: -8.49% (active)
[12]
  growth: -62.5% (active)
[13]
  growth: -5.91% (active)
[14]
  growth: 39.8%
[15]
  growth: -20.3% (active)
[16]
  growth: 69.9%
[17]
  growth: -10.5% (active)
[18]
  growth: 36.2%
[19]
  growth: -31.6% (active)

## CC(=O)c1ccc(Br)c([N+](=O)[O-])c1
[1]
  growth: 106%
[2]
  growth: 112%
[3]
  growth: 107%
[4]
  growth: 109%
[5]
  growth: 109%
[6]
  growth: 27.6%
[7]
  growth: 100%
[8]
  growth: 95.4%
[9]
  growth: 127%
[10]
  growth: 113%
[11]
  growth: 89.7%
[12]
  growth: 98.6%
[13]
  growth: 117%
[14]
  growth: 113%
[15]
  growth: 117%
[16]
  growth: 96.9%
[17]
  growth: 107%
[18]
  growth: 111%
[19]
  growth: 97.2%

## CC(C)(c1ccccc1)c1cc(O)c(C(C)(C)c2ccccc2)cc1O
[1]
  growth: 38%
[2]
  growth: 43.2%
[3]
  growth: 59.7%
[4]
  growth: 63%
[5]
  growth: 21.9%
[6]
  growth: -2.05% (active)
[7]
  growth: 28.5%
[8]
  growth: 30.5%
[9]
  growth: 17%
[10]
  growth: 63.3%
[11]
  growth: 13%
[12]
  growth: 48.5%
[13]
  growth: -1.39% (active)
[14]
  growth: 63.4%
[15]
  growth: 38.7%
[16]
  growth: 25%
[17]
  growth: 50.4%
[18]
  growth: 11.3%
[19]
  growth: 11.9%

## O=S(=O)(Nc1ccc2ccccc2c1)N1CCCCC1
[1]
  growth: 56.6%
[2]
  growth: 75.9%
[3]
  growth: 92.8%
[4]
  growth: 62.9%
[5]
  growth: 65.5%
[6]
  growth: 2.32% (active)
[7]
  growth: 68.9%
[8]
  growth: 70.3%
[9]
  growth: 69.9%
[10]
  growth: 78.4%
[11]
  growth: 41.4%
[12]
  growth: 63.3%
[13]
  growth: 71.8%
[14]
  growth: 68.3%
[15]
  growth: 61.3%
[16]
  growth: 64%
[17]
  growth: 70.2%
[18]
  growth: 61.1%
[19]
  growth: 38.6%

## CC1=CC(=O)OC1C/C=C(\C)CCC1[C@@]2(C)CCC[C@@](C)(C(=O)O)C2CC[C@@]1(C)O (some centres undefined)
[1]
  growth: 68.4%
[2]
  growth: 43.7%
[3]
  growth: 55%
[4]
  growth: 51.7%
[5]
  growth: 9.27% (active)
[6]
  growth: 59.3%
[7]
  growth: 29.3%
[8]
  growth: 54.6%
[9]
  growth: 86.7%
[10]
  growth: 36.8%
[11]
  growth: 28.4%
[12]
  growth: 58.4%
[13]
  growth: 34.3%
[14]
  growth: 49.2%
[15]
  growth: 71.4%
[16]
  growth: 85.5%
[17]
  growth: 81.3%
[18]
  growth: 48.6%
[19]
  growth: 25.7%

## Cc1cc(C#Cc2ccc(C(C)(C)C)cc2)ccc1-n1c(/C=C/c2c(Cl)cccc2Cl)nc2ccccc2c1=O
[1]
  growth: 97.9%
[2]
  growth: 108%
[3]
  growth: 92.8%
[4]
  growth: 104%
[5]
  growth: 96.3%
[6]
  growth: 105%
[7]
  growth: 95.8%
[8]
  growth: 109%
[9]
  growth: 103%
[10]
  growth: 110%
[11]
  growth: 101%
[12]
  growth: 116%
[13]
  growth: 122%
[14]
  growth: 127%
[15]
  growth: 96.8%
[16]
  growth: 97.9%
[17]
  growth: 106%
[18]
  growth: 110%
[19]
  growth: 106%

## c1coc(CNc2c3ccccc3nc3ccccc23)c1
[1]
  growth: 63.6%
[2]
  growth: 62.9%
[3]
  growth: 65%
[4]
  growth: 69.6%
[5]
  growth: 56.5%
[6]
  growth: 47.3%
[7]
  growth: 61.9%
[8]
  growth: 65.7%
[9]
  growth: 35.2%
[10]
  growth: 76%
[11]
  growth: 44.7%
[12]
  growth: 90.4%
[13]
  growth: 60.5%
[14]
  growth: 61.5%
[15]
  growth: 85.7%
[16]
  growth: 53.9%
[17]
  growth: 65.9%
[18]
  growth: 81.7%
[19]
  growth: 79.7%

## COc1cc(-c2nn(C(=O)NCCN3CCN(C)CC3)cc2-c2ccncc2)ccc1Cl
[1]
  growth: 90.5%
[2]
  growth: 27.1%
[3]
  growth: 106%
[4]
  growth: 41.6%
[5]
  growth: 93.5%
[6]
  growth: 75.3%
[7]
  growth: 57%
[8]
  growth: 59.3%
[9]
  growth: 50.9%
[10]
  growth: 87.2%
[11]
  growth: 83.9%
[12]
  growth: 77.8%
[13]
  growth: 70.5%
[14]
  growth: 42.3%
[15]
  growth: 46.2%
[16]
  growth: 88.2%
[17]
  growth: 63.6%
[18]
  growth: 86.2%
[19]
  growth: 68.9%

## COc1ccc2nc(-c3ccc(-c4noc(-c5ccc(Cl)cc5)n4)cc3)[nH]c2c1
[1]
  growth: 63.7%
[2]
  growth: 93.4%
[3]
  growth: 67.5%
[4]
  growth: 97.4%
[5]
  growth: 79.1%
[6]
  growth: 88.6%
[7]
  growth: 72.8%
[8]
  growth: 98.5%
[9]
  growth: 67.8%
[10]
  growth: 48%
[11]
  growth: 45.1%
[12]
  growth: 37.1%
[13]
  growth: 75.6%
[14]
  growth: 103%
[15]
  growth: 63.4%
[16]
  growth: 87.5%
[17]
  growth: 77.2%
[18]
  growth: 74.5%
[19]
  growth: 42.9%

## O=C(Nc1cccc(N=Cc2c(O)ccc3ccccc23)c1)c1ccccc1
[1]
  growth: 95.8%
[2]
  growth: 94.1%
[3]
  growth: 95%
[4]
  growth: 86.9%
[5]
  growth: 111%
[6]
  growth: 76.8%
[7]
  growth: 94.7%
[8]
  growth: 93.4%
[9]
  growth: 105%
[10]
  growth: 98.2%
[11]
  growth: 97.3%
[12]
  growth: 102%
[13]
  growth: 94.1%
[14]
  growth: 90.4%
[15]
  growth: 89.1%
[16]
  growth: 95.2%
[17]
  growth: 90.5%
[18]
  growth: 91.6%
[19]
  growth: 91.1%

## O=C1N(Cc2ccccc2Cl)c2ccccc2C12NN=C(c1ccccc1)S2 (centres undefined)
[1]
  growth: 54.8%
[2]
  growth: 67.5%
[3]
  growth: 56.5%
[4]
  growth: 61.2%
[5]
  growth: 17.5%
[6]
  growth: 75.6%
[7]
  growth: 53.4%
[8]
  growth: 73.7%
[9]
  growth: 100%
[10]
  growth: 61.9%
[11]
  growth: 43.1%
[12]
  growth: 82.8%
[13]
  growth: 72.8%
[14]
  growth: 75.1%
[15]
  growth: 51.7%
[16]
  growth: 41%
[17]
  growth: 66.3%
[18]
  growth: 87.6%
[19]
  growth: 58.3%
